Laboratory results from the supplement of paper PMC10849652.
Of roughly 8,800 targets only a part is listed; those with a hit were picked by preference. About 0.5% of all pairs of compound and target were hits. Values without a mark were called inactive.

Legend:
Experiment in all cases: log2 fold change, soluble protein after heating vs DMSO (PISA); higher = thermal stabilisation; K562 lysate, 10 uM; active = over 0.2 and 3.5 SD of the protein, either way, in both replicates (recomputed)
vemurafenib = compound: CCCS(=O)(=O)Nc1ccc(F)c(C(=O)c2c[nH]c3ncc(-c4ccc(Cl)cc4)cc23)c1F [vemurafenib]
How it was run: (§1)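 Pellets of K562 cells were dounce-homogenised in PBS pH 7.4 with 1 mM MgCl2, and the crude extract was held at 1 mg/mL protein for a 30 min treatment with 10 μM compound. Aliquots were heated for 3 min over 48°C-58°C and pooled before NP-40 was added to 0.5% at 4°C. The supernatant from 21,000xg for 90 min was quantified by TMTpro 16plex LC-MS/MS with channel sums equalised. Values are reported from duplicates as log-two fold change in thermal stability relative to solvent controls.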

[1] = compound: CCCS(=O)(=O)Nc1ccc(F)c(C(=O)c2c[nH]c3ncc(Cl)cc23)c1F
How it was run: as §1

barasertib = compound: CCN(CCCOc1ccc2c(Nc3cc(CC(=O)Nc4cccc(F)c4)[nH]n3)ncnc2c1)CCOP(=O)(O)O [barasertib]
How it was run: as §1

[2] = compound: CC[C@@H]1C(=O)N(C)c2cnc(Nc3ccc(C(=O)NC4CCN(C)CC4)cc3OC)nc2N1C1CCCC1
How it was run: as §1

volasertib = compound: CC[C@@H]1C(=O)N(C)c2cnc(Nc3ccc(C(=O)N[C@H]4CC[C@H](N5CCN(CC6CC6)CC5)CC4)cc3OC)nc2N1C(C)C [volasertib]
How it was run: as §1

[3] = compound: CCn1c(C(=O)N(C2CC2)C2CC2)cc2c3c(ncn3C)c(Nc3cc(C)n(C)n3)nc21
How it was run: as §1

[4] = compound: CCn1cc(-c2ccnc3[nH]c(-c4cccc(CN(C)C)c4)cc23)c(-c2ccc(NC(=O)N(C)C)cc2)n1
How it was run: as §1

[5] = compound: CN1CCC(CNc2ccc3ncc(-c4cccc(OC(F)(F)F)c4)n3n2)CC1
How it was run: as §1

saracatinib = compound: CN1CCN(CCOc2cc(OC3CCOCC3)c3c(Nc4c(Cl)ccc5c4OCO5)ncnc3c2)CC1 [saracatinib]
How it was run: as §1

sotrastaurin = compound: CN1CCN(c2nc(C3=C(c4c[nH]c5ccccc45)C(=O)NC3=O)c3ccccc3n2)CC1 [sotrastaurin]
How it was run: as §1

alvocidib = compound: CN1CC[C@H](c2c(O)cc(O)c3c(=O)cc(-c4ccccc4Cl)oc23)[C@H](O)C1 [alvocidib]
How it was run: as §1

Tubastatin A = compound: CN1CCc2c(c3ccccc3n2Cc2ccc(C(=O)NO)cc2)C1 [Tubastatin A]
How it was run: as §1

[6] = compound: CNC(=O)C1=CC=CC=C1NC2=NC(=NC=C2Cl)NC3=C(C=C(C=C3)N4CCOCC4)OC
How it was run: as §1

defactinib = compound: CNC(=O)c1ccc(Nc2ncc(C(F)(F)F)c(NCc3nccnc3N(C)S(C)(=O)=O)n2)cc1 [defactinib]
How it was run: as §1

[7] = compound: CNc1nc(-c2ccc3c(N)n[nH]c3c2)cc(N2C[C@@H](C(=O)NC3CCCCC3)CC[C@H]2C)n1
How it was run: as §1

encorafenib = compound: COC(=O)N[C@@H](C)CNc1nccc(-c2cn(C(C)C)nc2-c2cc(Cl)cc(NS(C)(=O)=O)c2F)n1 [encorafenib]
How it was run: as §1

[8] = compound: COC(=O)[C@H](CCSC)NC(=O)C1=C(C=C(C=C1)NC[C@H](CS)N)C2=CC=CC=C2
How it was run: as §1

alisertib = compound: COc1cc(Nc2ncc3c(n2)-c2ccc(Cl)cc2C(c2c(F)cccc2OC)=NC3)ccc1C(=O)O [alisertib]
How it was run: as §1

[9] = compound: COc1cc2nc(-c3cc(F)ccc3O)nc(N[C@@H]3CNC[C@H]3C(C)(C)O)c2cc1OC
How it was run: as §1

gefitinib = compound: COc1cc2ncnc(Nc3ccc(F)c(Cl)c3)c2cc1OCCCN1CCOCC1 [gefitinib]
How it was run: as §1

Chain of UniProt P49589 (P49589 whole entry, looked up): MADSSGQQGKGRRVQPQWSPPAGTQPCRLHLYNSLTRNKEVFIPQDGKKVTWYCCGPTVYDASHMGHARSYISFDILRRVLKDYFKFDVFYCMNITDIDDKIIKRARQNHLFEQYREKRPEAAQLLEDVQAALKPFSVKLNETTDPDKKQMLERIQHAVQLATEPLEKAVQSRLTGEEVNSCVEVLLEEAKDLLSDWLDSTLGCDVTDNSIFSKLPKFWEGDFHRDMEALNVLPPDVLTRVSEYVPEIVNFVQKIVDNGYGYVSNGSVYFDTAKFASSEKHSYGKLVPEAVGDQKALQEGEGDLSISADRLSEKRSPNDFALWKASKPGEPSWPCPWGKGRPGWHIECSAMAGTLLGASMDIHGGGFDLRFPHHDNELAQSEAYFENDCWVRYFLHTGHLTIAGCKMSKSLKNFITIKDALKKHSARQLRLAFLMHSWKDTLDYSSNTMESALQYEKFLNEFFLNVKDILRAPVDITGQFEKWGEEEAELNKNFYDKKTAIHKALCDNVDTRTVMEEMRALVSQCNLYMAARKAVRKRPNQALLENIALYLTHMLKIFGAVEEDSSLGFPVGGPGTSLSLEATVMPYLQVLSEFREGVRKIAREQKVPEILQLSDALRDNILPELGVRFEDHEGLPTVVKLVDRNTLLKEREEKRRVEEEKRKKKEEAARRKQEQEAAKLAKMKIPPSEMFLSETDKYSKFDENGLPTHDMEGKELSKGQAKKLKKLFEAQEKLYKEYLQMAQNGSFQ
Chain of UniProt Q9Y487 (Q9Y487 whole entry, looked up): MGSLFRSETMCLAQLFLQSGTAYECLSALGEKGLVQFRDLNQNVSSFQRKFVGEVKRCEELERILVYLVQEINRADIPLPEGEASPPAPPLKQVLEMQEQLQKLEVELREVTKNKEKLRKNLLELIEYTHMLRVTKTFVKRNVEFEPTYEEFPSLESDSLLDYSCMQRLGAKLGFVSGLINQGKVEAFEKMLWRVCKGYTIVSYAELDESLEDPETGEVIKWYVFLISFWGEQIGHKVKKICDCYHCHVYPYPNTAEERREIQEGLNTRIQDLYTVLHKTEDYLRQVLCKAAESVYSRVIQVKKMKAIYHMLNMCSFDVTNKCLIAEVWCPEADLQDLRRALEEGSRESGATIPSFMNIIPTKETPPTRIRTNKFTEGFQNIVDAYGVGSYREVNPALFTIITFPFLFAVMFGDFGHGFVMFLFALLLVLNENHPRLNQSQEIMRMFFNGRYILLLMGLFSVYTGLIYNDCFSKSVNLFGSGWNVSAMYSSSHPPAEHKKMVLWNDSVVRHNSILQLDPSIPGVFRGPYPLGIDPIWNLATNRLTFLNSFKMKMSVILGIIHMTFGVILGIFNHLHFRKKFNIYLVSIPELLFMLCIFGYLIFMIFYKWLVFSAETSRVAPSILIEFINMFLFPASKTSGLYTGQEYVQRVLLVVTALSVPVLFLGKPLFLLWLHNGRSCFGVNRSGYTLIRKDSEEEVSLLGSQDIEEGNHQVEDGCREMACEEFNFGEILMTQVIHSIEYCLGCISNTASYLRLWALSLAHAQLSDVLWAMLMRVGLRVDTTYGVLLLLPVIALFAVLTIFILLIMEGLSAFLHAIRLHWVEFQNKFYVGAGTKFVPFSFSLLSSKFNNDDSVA
Chain of UniProt Q9UL45 (Q9UL45 whole entry, looked up): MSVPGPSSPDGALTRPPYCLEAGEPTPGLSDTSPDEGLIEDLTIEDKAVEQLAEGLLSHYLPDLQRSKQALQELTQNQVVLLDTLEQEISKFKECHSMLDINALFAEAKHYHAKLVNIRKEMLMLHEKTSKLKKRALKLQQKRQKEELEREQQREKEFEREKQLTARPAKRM
Chain of UniProt P25440 (P25440 whole entry, looked up): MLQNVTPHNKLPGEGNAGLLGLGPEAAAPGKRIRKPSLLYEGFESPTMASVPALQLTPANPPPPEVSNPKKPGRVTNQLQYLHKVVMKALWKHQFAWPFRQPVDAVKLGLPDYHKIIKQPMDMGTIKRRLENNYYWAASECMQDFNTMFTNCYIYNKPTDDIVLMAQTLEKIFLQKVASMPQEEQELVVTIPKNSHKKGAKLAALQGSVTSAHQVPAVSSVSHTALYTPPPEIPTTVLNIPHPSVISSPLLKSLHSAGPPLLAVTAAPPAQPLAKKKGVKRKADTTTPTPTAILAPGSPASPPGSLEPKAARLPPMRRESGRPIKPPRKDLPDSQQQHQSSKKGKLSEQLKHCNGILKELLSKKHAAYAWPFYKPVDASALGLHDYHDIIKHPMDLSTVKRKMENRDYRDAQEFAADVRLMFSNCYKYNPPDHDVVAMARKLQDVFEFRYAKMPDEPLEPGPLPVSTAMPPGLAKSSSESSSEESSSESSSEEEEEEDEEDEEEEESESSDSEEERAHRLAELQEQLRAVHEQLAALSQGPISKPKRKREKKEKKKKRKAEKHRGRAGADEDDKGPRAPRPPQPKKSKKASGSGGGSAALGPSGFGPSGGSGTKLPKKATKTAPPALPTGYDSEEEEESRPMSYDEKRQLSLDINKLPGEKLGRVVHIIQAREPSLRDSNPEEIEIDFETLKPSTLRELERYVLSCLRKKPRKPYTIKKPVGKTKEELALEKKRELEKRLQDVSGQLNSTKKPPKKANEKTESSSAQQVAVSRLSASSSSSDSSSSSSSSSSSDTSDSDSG
Chain of UniProt Q96RR4 (Q96RR4 whole entry, looked up): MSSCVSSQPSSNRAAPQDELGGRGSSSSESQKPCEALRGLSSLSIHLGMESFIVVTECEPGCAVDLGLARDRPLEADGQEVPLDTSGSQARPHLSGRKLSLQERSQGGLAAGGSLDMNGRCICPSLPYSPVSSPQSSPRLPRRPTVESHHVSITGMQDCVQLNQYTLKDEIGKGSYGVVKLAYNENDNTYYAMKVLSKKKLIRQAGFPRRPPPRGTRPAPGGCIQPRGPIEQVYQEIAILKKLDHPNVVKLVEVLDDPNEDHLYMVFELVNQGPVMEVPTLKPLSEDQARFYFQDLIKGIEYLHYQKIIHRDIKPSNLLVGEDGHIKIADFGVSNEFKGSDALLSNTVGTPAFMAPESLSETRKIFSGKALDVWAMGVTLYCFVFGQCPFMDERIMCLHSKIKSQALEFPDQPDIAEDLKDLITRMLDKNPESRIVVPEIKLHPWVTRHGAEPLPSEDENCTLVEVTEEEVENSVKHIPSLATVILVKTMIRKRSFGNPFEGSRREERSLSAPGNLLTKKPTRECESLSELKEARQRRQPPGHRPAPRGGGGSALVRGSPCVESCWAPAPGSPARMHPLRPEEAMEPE
Chain of UniProt Q14692 (Q14692 whole entry, looked up): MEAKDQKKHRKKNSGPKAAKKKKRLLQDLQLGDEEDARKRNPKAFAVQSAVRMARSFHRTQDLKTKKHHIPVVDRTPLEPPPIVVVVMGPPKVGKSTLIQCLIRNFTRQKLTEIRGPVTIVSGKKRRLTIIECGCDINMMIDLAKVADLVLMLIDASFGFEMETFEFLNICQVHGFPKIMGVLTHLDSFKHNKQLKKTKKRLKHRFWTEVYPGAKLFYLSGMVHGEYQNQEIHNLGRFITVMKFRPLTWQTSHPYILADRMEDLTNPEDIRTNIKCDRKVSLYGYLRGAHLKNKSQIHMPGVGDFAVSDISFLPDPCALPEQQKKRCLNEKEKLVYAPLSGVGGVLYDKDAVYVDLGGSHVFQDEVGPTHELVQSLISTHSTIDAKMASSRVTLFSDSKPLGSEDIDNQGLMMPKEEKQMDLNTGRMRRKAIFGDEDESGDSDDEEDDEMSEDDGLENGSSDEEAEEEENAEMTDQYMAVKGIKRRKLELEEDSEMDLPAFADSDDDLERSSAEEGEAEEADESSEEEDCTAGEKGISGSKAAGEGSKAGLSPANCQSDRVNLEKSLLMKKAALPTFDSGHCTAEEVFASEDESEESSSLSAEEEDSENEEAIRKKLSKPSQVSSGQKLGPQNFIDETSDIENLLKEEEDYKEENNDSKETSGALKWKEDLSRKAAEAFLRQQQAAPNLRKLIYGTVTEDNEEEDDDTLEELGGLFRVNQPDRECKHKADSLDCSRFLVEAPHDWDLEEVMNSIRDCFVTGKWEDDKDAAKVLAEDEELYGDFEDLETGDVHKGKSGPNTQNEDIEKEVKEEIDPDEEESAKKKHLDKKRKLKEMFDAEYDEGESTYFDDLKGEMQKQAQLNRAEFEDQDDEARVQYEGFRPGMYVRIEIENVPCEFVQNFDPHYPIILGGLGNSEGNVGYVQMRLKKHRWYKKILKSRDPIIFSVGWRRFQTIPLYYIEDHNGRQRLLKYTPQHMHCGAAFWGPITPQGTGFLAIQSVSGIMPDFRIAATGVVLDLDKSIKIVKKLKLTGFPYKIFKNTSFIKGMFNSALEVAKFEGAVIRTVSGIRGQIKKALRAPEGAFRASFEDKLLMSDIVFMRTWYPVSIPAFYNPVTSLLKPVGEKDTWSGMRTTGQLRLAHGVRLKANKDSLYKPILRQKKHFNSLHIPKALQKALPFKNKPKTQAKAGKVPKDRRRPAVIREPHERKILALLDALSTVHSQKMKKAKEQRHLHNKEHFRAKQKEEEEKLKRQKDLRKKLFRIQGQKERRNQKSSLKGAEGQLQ
Chain of UniProt Q9Y2V2 (Q9Y2V2 whole entry, looked up): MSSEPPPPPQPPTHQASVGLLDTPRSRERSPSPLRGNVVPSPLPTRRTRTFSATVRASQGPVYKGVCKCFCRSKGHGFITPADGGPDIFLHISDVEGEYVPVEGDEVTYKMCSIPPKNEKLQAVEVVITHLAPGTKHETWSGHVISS

Target	log2 fold change (vemurafenib)	log2 fold change [1]	log2 fold change (barasertib)	log2 fold change [2]	log2 fold change (volasertib)	log2 fold change [3]	log2 fold change [4]	log2 fold change [5]	log2 fold change (saracatinib)	log2 fold change (sotrastaurin)	log2 fold change (alvocidib)	log2 fold change (Tubastatin A)	log2 fold change [6]	log2 fold change (defactinib)	log2 fold change [7]	log2 fold change (encorafenib)	log2 fold change [8]	log2 fold change (alisertib)	log2 fold change [9]	log2 fold change (gefitinib)
ATP13A1 (UniProt Q9HD20)	-0.006	0.013	-0.006	0.023	-0.036	0.067	0.004	-0.343 (active)	0.012	-0.012	0.051	0.036	-0.012	0.028	-0.002	-0.008	-0.067	0.055	0.03	0.011
BMS1 (UniProt Q14692)	-0.038	0.023	0.127	-0.027	-0.018	0.012	-0.054	0.006	-0.004	0.005	-0.016	-0.024	0.042	0.053	0.007	0.075	0.01	0.035	-0.01	-0.042
ATP6V0A2 (UniProt Q9Y487)	-0.035	0.013	0.037	0.071	0.005	0.017	-0.117	0.14	-0.007	0.029	-0.129	0.091	0.022	0.008	0.001	0.03	-0.027	0.015	0.048	0.036
BLOC1S6 (UniProt Q9UL45)	0.005	0.007	-0.012	0.013	0.032	0.043	0.048	0.009	-0.034	-0.06	-0.028	0.033	0.051	0.014	0.082	0.147	0.056	-0.22	-0.036	0.047
CARHSP1 (UniProt Q9Y2V2)	0.032	-0.015	0.024	0.033	-0.024	-0.061	-0.02	0.044	0	-0.042	0.031	0.065	0.009	-0.033	0.078	-0.013	-0.055	-0.014	0.01	-0.029
BRD2 isoform 2 (UniProt P25440)	0.033	-0.153	-0.053	0.548 (active)	0.369	0.042	0.617 (active)	-0.066	-0.047	-0.1	0.06	0.002	0.059	-0.187	0.068	0.084	-0.118	0	0.019	-0.009
CAMKK2 (UniProt Q96RR4)	-0.07	-0.026	0.003	0.176	0.075	0.057	0.003	0.002	-0.017	0.069	-0.018	-0.123	0.277 (active)	0.059	-0.113	-0.013	0.018	-0.01	0.019	0.021
CARS isoform 3 (UniProt P49589)	0.011	0.004	-0.032	-0.01	-0.052	0.02	0.004	-0.029	0.005	0.041	0.006	-0.041	0.001	-0.013	-0.01	-0.013	0.213 (active)	0.003	-0.005	-0.019
